Screening results: PubChem BioAssay, several laboratories
Myeloid diff MLP: compounds promoting myeloid differentiation; hit rate 1% among 360,000; ER-HoxA9 myeloid progenitors, lysozyme-GFP differentiation, flow cytometry; calls only at 10 µM;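 active means normalized GFP-positive differentiation at or above the plate's own cutoff, the solvent-only control mean plus 3 SD; inconclusive means no clear call, values can overlap the other calls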;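 further: cells exposed to compound for four days before flow analysis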
NPR1 activator: GC-A (human) enzyme activation | HEK293 GC-A cells, cGMP TR-FRET, EC30 ANP; 0% at EC30 ANP, 100% saturating ANP | activation, % at 10 µM | hit rate 0.14% among 370,000 | P16066; in the data active means activation above about 40%
GC-B act: GC-B (human) receptor activation; P20594; HEK293-GC-B cells, CNP EC30, cGMP TR-FRET; 0% at EC30 CNP, 100% saturating CNP; activation, % at 10 µM; hit rate 0.11% among 370,000; AID 1920062;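 active means activation at 10 µM reaching about 35% in either raw or pattern-adjusted values, limit read from the data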
Exocytosis inh: lytic granule exocytosis inhibition. AID 651702. TALL-104 LAMP-1 surface exposure, flow cytometry; cells stimulated with thapsigargin and PMA. inhibition, % at 10 µM. hit rate 0.66% among 360,000;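 active means inhibition above about 55%, limit read from the data; inconclusive means no clear call, values can overlap the other calls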
Exocytosis CP01: blocks lytic granule exocytosis; shares compounds with Exocytosis inh; TALL-104 cells, LAMP-1 externalization, flow cytometry; stimulated with PMA plus thapsigargin; inhibition, % at 10 µM; hit rate 11% among 1,500; AID 651954; in the data active means inhibition above about 60%;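 further: 0% = stimulated vehicle wells and 100% = unstimulated wells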
Starred values were filed as active, the others as inactive; i = inactive; ? = inconclusive; / = no result shown. Most compounds without a hit are left out; they make up all but 1.8% or so of the library.

SMILES	Myeloid diff MLP	NPR1 activator	GC-B act	Exocytosis inh	Exocytosis CP01
Cn1c(=O)c2c(nc(NCc3ccco3)n2C)n(C)c1=O	i	9	-3	-1	/
NC1=NC[C@H](Cc2ccc(O)cc2)N1CC1CCCCC1	i	1	1	65*	-11
CCC(C)Nc1nc(-c2cccc(OC)c2O)nc2ccccc12 (stereo not given)	i	34	30	76*	107*
COC(=O)c1ccc(NCc2c(O)ccc(O)c2Br)cc1Cl	i	4	-3	98*	80*
CCN(CC(=O)NCc1cccs1)C(=O)CCOc1ccccc1C	?	-1	1	4	/
O=C(NC(Cc1ccccc1)C(=O)O)c1ccccc1 (stereo not given)	i	2	0	-1	/
CC(C)N1CCCCC(NC(=O)c2ccc(F)c(F)c2)C1=O (stereo not given)	/	2	1	/	/
O=C(Nc1ccc2nc(-c3cccs3)[nH]c2c1)c1cccs1	i	9	4	-1	/
Cc1ccc(S(=O)(=O)CCC(=O)N(CCCN2CCOCC2)c2nc3ccccc3s2)cc1	i	-9	-10	65*	-8
CC(C)c1ccc(C(=O)N2CCCCC2c2cc(C(=O)Nc3ccncc3)no2)cc1 (stereo not given)	i	0	-4	-1	/
C#CCCCN([C@@H](CC(C)C)C(=O)OC)S(=O)(=O)c1ccc(F)cc1Br	/	-11	-4	/	/
Clc1ccc(CSc2nncn2-c2ccc3c(c2)OCCO3)cc1	i	-5	0	72*	-12
O=[N+]([O-])c1ccc(N2CCN(CC3CCCCC3)CC2)cc1	i	4	2	63*	-4
COc1ccc(N(CC(=O)NC(C)c2ccccc2)S(=O)(=O)c2ccc(C)cc2)cc1 (stereo not given)	i	-13	-8	87*	-4
Cc1ccccc1OCC(O)CN(Cc1ccccc1O)C1CCCCC1 (stereo not given)	i	-7	-3	68*	-13
Cc1ccccc1NC(=O)C(C)OC(=O)C1CCCO1 (stereo not given)	i	3	5	-21	/
CCOc1ccccc1N(CC(=O)Nc1ccccc1F)S(=O)(=O)c1ccccc1	i	-10	-4	57*	-15
CCOC(=O)c1c(-c2ccccc2)csc1NC(=O)c1cccc(N2C(=O)CCC2=O)c1	i	4	4	86*	0
Clc1ccc(/C=C\c2nccc3c2[nH]c2ccccc23)cc1	i	5	2	88*	4
C[C@H](CO)N1C[C@H](C)[C@@H](CN(C)S(=O)(=O)c2cn(C)cn2)Oc2ccc(NC(=O)Nc3ccccc3)cc2C1=O	i	4	-6	-1	/
COc1ccc(C(CNC(=O)Cc2ccc(-c3ccccc3)cc2)N(C)C)cc1 (stereo not given)	i	3	-3	62*	-14
CCN(CC)S(=O)(=O)c1ccc(N2CCCC2)c(NC(=O)c2ccc(OC)cc2OC)c1	i	-3	-5	72*	-10
COc1cc(C(c2nnnn2C(C)(C)C)N2CCN(c3nc4ccccc4s3)CC2)ccc1O (stereo not given)	i	-3	0	58*	37
COc1ccc2c(c1)CNC2CS(=O)(=O)NCC(C)C (stereo not given)	/	1	-4	/	/
CN(C)CCNC(=O)/C(=C/c1ccc(-c2cccc(Cl)c2)o1)NC(=O)c1ccccc1	i	1	0	14	/
SMILES	Myeloid diff MLP	NPR1 activator	GC-B act	Exocytosis inh	Exocytosis CP01
COc1ccc(C2CC(=O)Oc3c(C(CCN4CCCC(C)C4)c4ccc(N(C)C)cc4)c(OC)cc(OC)c32)cc1 (stereo not given)	i	1	-2	72*	-2
COCCCNC(=O)C[C@H]1C[C@@]2(C(=O)OC)C(=C[C@H](C(C)C)O[C@@H]2C2CC2)N(Cc2ccc(Cl)cc2Cl)C1=O	/	-20	-17	/	/
CCCCCCSc1ccc(-c2nc3ccccn3c2NCCCC)cc1	i	12	-5	70*	7
CCOc1ccccc1N(CC(=O)NC1CCCCC1)S(=O)(=O)c1ccccc1	i	-8	-2	70*	-15
O=C(Nc1ncn[nH]1)C(F)(F)C(F)F	i	9	12	0	/
CSc1nsc(/C=C/Nc2ccc(C(=O)O)cc2)c1C#N	i	-3	-4	6	/
C[C@@H]1CN([C@@H](C)CO)C(=O)c2cc(NC(=O)Nc3ccc4c(c3)OCO4)ccc2O[C@H]1CN(C)S(=O)(=O)c1cn(C)cn1	i	-3	-5	64*	-14
C[C@H]1CN([C@@H](C)CO)C(=O)CCCn2nncc2CO[C@@H]1CN(C)S(=O)(=O)c1ccc(Oc2ccccc2)nc1	i	-1	-2	3	/
